27 molecules from PubChem BioAssay AID1345083 (National Center for Advancing Translational Sciences (NCATS), 2018) can be followed below.

Molecules are shown by their SMILES. In all, about 94,000 compounds went through this assay and about 6,200 (6.6%) were called active. About 31% were inconclusive and are not listed. The call rests on the fitted dose curve; in most records, active means well fitted inhibition curve with a large enough effect; inconclusive means small, poorly fitted or top-dose-only effect; inactive means flat fitted curve, though single readings scatter. Shown is part of a subset that was picked to be rich in actives. Where a call stands in place of a potency, no number is given.
Potency means the concentration at half of the fitted maximal effect.

The assay is described as follows: Cytotoxic Profiling in HEK 293 Cell Line of Diverse Libraries Using Quantitative High-Throughput Screening. Further: nearly all actives have a fitted effect of over 60% in size. The conditions noted are these: HEK 293 viability, ATP luminescence (CellTiter-Glo), 48-72 h; series mostly up to 115 µM. In short, it runs like this: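 Read-out: CellTiter-Glo ATP luminescence. Cells: HEK 293, 250 cells/well. Exposure: 48 or 72 hr, 37 degree Celsius.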
For the molecule `COc1ccc(C(=O)N2CCCN(C(=O)C3CC3)C(c3ccccc3)CC(=O)NCC2)cn1` (configuration not stated), the Potency result is “inactive”.

For `COCCNC(=O)[C@@H]1C[C@H](Oc2ccccc2)CN1C(=O)C1(c2ccccc2)CC1`, the Potency entry is “inactive”.

Turning to `CCCn1cnc2c1CN(S(=O)(=O)c1ccc(C#N)cc1)[C@H](C(=O)OC)C2`, the Potency entry was “inactive”.

In the case of `COCCCn1c(=O)c(C(=O)N2CCN(C(=O)c3ccccc3)CC2)nc2cccnc21`, the Potency result was “inactive”.

`O=C(CCC1CCCC1)N1CCC2(CC1)CC(O)CCO2` (configuration not stated): the Potency entry is “inactive”.

For `COc1cccc(CN2CCN(C(=O)c3cnc4ccccn4c3=O)CC2=O)c1`, the Potency entry was “inactive”.

Take `Cc1cc(C)n(Cc2cc(C(=O)N3CCSCC3)n[nH]2)n1`: the Potency result is “inactive”.

Consider `O=C(NCc1ccccn1)C1CCN(C(=O)c2ccc(-c3cccs3)cc2)CC1`, for which the Potency entry was “inactive”.

On to `O=C1CCCCCN1C1CCN(Cc2ccc(C(F)(F)F)cc2)CC1`, for which the Potency was 31.6 µM (active).

Turning to `N#Cc1ccc(CN2CCC[C@H]2c2nc(-c3ccc(F)cn3)no2)cc1`, the Potency result was “inactive”.

Consider `CCOCCOC1CCN(C(=O)Nc2cccc(F)c2)CC1`, for which the Potency result was “inactive”.

As to `CC1=C[C@@H](CNCC(C)C)[C@H](C(C)C)C[C@H]1Cc1nc2c(C)cccc2[nH]1`, the Potency was 39.8 µM (active).

As to `Cc1cc2nc3n(c(=O)c2n1CC(=O)Nc1cccc(C(F)(F)F)c1)CCCC3`, the Potency was 28.2 µM (active).

On to `COc1ccc(CC2CCOC3(CCN(C(=O)NCC(C)C)CC3)C2)cc1` (configuration not stated), for which the Potency was 39.8 µM (active).

In the case of `O=C(Nc1ccc(Cl)cc1)C1CCN(C(=O)c2ncn3c2COC(c2ccc(F)cc2)C3)CC1` (configuration not stated), the Potency result was “inactive”.

As to `O=C(C1CCc2nnc(C3CCN([S+](=O)([O-])c4ccccc4)CC3)n21)N1CCOCC1` (configuration not stated), the Potency entry was “inactive”.

Regarding `COc1ccc(NC(=O)N2C[C@@H](F)C[C@H]2C(=O)N2CCCCC2)c(C)c1`, the Potency result is “inactive”.

For the molecule `C=CCn1cc2c3c(cccc31)[C@H](CC(C)C)N[C@H](C(=O)NCC1CC1)C2`, the Potency was 79.4 µM (active).

In the case of `CN1Cc2ccc(CN(C)C(=O)C3CCN(Cc4ccco4)CC3)cc2C1`, the Potency result was “inactive”.

Take `CC(C)CCN1CCC2(CC1)C(=O)NCN2Cc1ccc(Cl)cc1`: the Potency result was “inactive”.

For the molecule `Cc1cc(C)cc(-c2ccc(CN3CCCC(NC(=O)c4ccccc4)C3)cc2)c1` (configuration not stated), the Potency was 28.2 µM (active).

With `Cn1ncc2c(C(=O)NCC(F)(F)F)cc(-c3ccc(C(F)(F)F)cc3)nc21`, the Potency result is “inactive”.

On to `COc1cccc(CN2Cc3nc(-c4cc(F)cc(F)c4)ccc3OCC2=O)c1`, for which the Potency is 63.1 µM (active).

`COCc1nncn1C1CCN(C(=O)c2ccccc2OC(F)(F)F)CC1`: the Potency result was “inactive”.

Regarding `COc1cccc(N2C(=O)NC(=NC3CCCC3)C23CCN(C(=O)c2ccc(C)cc2)C3)c1` (configuration not stated), the Potency entry is “inactive”.

For `Cc1cccc(CC(=O)N2CCC(c3n[nH]c(=O)n3-c3ccccc3)CC2)c1`, the Potency result was “inactive”.

As to `COCC(=O)NC[C@@H]1C=C(C)[C@H](CC(=O)Nc2ccccn2)C[C@H]1C(C)C`, the Potency entry was “inactive”.
